Active and inactive are the calls of the source.
Legend:
[1] = test system: PRMT1 (protein arginine N-methyltransferase 1); assay: PRMT1 binders on small-molecule microarrays, primary screen, biochemical, small-molecule microarray, 635 nm fluorescence (AID 1088); details: small-molecule microarray binding, higher = more signal;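 note: binding of Prmt1 protein to compounds spotted on small-molecule microarray slides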
[2] = yeast growth modulation, basal conditions, primary screen, YJM789 clinical isolate, OD600, 24 h (AID 1089);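 note: growth of clinical yeast isolate S. cerevisiae YJM 789 seeded 1000 cells per well; test concentration not given here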; details: S. cerevisiae YJM789 growth, higher = more signal, called active from +8 up or from −8 down
[3] = fission yeast growth modulation, primary screen, strain 972, OD600, 24 h, no modulator (AID 1090);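 note: basal condition with compound alone and no growth modifier present; test concentration not given here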; details: S. pombe 972 growth, higher = more signal, called active from +8 up or from −8 down
[4] = S. cerevisiae growth modulation with rapamycin, primary screen, strain BY4716, OD600, 96 h (AID 1091); details: higher = more signal, called active from +8 up or from −8 down; note: test concentration not given here
[5] = biological target: Torsin-1A-interacting protein 2 (Homo sapiens) (UniProt Q8NFQ8); assay: LULL1 binders on small-molecule microarray, primary screen, cell lysate, human LULL1 lysate, 635/667 nm fluorescence (AID 1092); details: hLULL1 lysate binding, 635 nm fluorescence, higher = more signal;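 note: probe is lysate of COS7 cells overexpressing human LULL1; score merges per-feature 667 nm fluorescence with signal-to-noise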
[6] = E. coli growth modulation, two-sided OD650, primary screen, E. coli filamentation project, strain DRC41, 24 h (AID 1093); details: OD650, 24 h, higher = more signal, called active from +8 up or from −8 down;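 note: MC1000 strain lacking acrAB efflux and sulA so SOS filamentation is blocked; test concentration not given here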
[7] = small-molecule microarray binders of probe aLefty2, primary screen, biochemical, biotinylated probe, 635/667 nm fluorescence (AID 1094); details: higher = more signal;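 note: score merges spot fluorescence near 667 nm with spot signal-to-noise ratio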
[8] = test system: Noggin (protein binding on small-molecule microarray); assay: Noggin binders on small-molecule microarray, primary screen, biochemical, 635/667 nm fluorescence (AID 1095); details: 635 nm fluorescence, higher = more signal;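 note: score merges 667 nm feature fluorescence with signal to noise over triplicate slides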
[9] = biological target: Neurogenic locus notch homolog protein 3 (Homo sapiens) (UniProt Q9UM47); assay: NOTCH3 binders on small-molecule microarray, primary screen, biochemical, 635/667 nm fluorescence (AID 1096); details: NOTCH3 binding, 635 nm fluorescence, higher = more signal
[10] = small-molecule microarray binders of probe aEGFR, primary screen, biochemical, biotinylated probe, 635/667 nm fluorescence (AID 1097); details: higher = more signal;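 note: probe is a biotinylated anti-EGFR antibody binding compounds printed on slides; score combines fluorescence near 667 nm and signal to noise of each spot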
[11] = test system: Plasmodium falciparum Sir2 (PF13_0152, Sir2A); assay: pfSir2 binders on small-molecule microarrays, primary screen, biochemical, small-molecule microarray, 635 nm fluorescence (AID 1098); details: small-molecule microarray binding, fluorescence 635 nm; higher = more signal;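 note: score merges spot fluorescence intensity with its signal-to-noise ratio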
[12] = small-molecule microarray binders of probe aDKK1, primary screen, biochemical, biotinylated probe, 635/667 nm fluorescence (AID 1099); details: higher = more signal;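 note: score merges 667nm spot fluorescence with signal to noise across triplicate slides; reference of the scale not given here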
[13] = small-molecule microarray binders of probe aCHRDL2, primary screen, biochemical, biotinylated probe, 635/667 nm fluorescence (AID 1100); details: higher = more signal
[14] = splicing luciferase reporter signal modulators, primary screen, spliceosome inhibition project, cell-based, HEK293, splice +/- reporter (AID 1101); details: luminescence, 24 h, higher = more signal, called active from +8 up or from −8 down;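 note: HEK293 cells carrying a splicing-competent luciferase reporter gene; test concentration not given here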
[15] = biological target: Fibroblast growth factor 10 (Homo sapiens) (UniProt O15520); assay: FGF10 binders on small-molecule microarrays, primary screen, biochemical, small-molecule microarray, 635 nm fluorescence (AID 1102); details: FGF10 binding, fluorescence 635 nm, higher = more signal
[16] = test system: glycogen synthase kinase-3 (GSK3A per assay name; protocol says GSK3B); assay: GSK3 binders on small-molecule microarrays, primary screen, biochemical, small-molecule microarray, 635 nm fluorescence, GSK3A (AID 1103); details: small-molecule microarray binding, fluorescence 635 nm; higher = more signal; note: the record names both GSK3A and GSK3B
[17] = biological target: Epidermal growth factor receptor (Homo sapiens) (UniProt P00533); assay: EGFR binders on small-molecule microarrays, primary screen, biochemical, small-molecule microarray, 635 nm fluorescence (AID 1104); details: EGFR binding, higher = more signal;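 note: score merges 667 nm emission intensity with spot signal to noise over triplicate slides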
[18] = biological target: Follistatin-related protein 3 (Homo sapiens) (UniProt O95633); assay: FSTL3 binders on small-molecule microarrays, primary screen, biochemical, small-molecule microarray, 635 nm fluorescence (AID 1105); details: FSTL3 binding, higher = more signal;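 note: score merges emission near 667 nm and signal to noise per printed spot across three slides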
[19] = biological target: Dickkopf-related protein 1 (Homo sapiens) (UniProt O94907); assay: DKK1 binders on small-molecule microarrays, primary screen, biochemical, small-molecule microarray, 635 nm fluorescence scan (AID 1106); details: DKK1 binding, higher = more signal;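 note: score merges emission near 667 nm with signal to noise over three replicate slides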
[20] = test system: Inhibin beta A chain (activin A); assay: INHBA (activin A) binders on microarrays, primary screen, biochemical, small-molecule microarray, 635 nm fluorescence scan (AID 1107); details: small-molecule microarray binding, higher = more signal;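 note: mouse activin A protein probed at 4.33 µg/mL on printed slides; score merges bound-protein fluorescence near 667 nm with spot signal-to-noise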

Sequence of Torsin-1A-interacting protein 2 (Homo sapiens) (Q8NFQ8 whole entry, looked up): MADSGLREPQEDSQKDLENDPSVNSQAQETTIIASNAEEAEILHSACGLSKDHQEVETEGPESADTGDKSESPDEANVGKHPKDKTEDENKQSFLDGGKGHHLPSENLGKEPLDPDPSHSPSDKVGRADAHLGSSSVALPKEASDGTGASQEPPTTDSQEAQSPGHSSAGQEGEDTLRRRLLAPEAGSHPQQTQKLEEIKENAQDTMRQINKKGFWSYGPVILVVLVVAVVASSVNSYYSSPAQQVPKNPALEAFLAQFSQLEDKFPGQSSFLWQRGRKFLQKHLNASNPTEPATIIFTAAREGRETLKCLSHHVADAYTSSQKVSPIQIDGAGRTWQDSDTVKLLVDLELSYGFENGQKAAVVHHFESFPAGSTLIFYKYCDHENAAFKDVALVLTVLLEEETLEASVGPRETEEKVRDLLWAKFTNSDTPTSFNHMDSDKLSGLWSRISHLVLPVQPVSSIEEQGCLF
Sequence of Epidermal growth factor receptor (Homo sapiens) (P00533 whole entry, looked up): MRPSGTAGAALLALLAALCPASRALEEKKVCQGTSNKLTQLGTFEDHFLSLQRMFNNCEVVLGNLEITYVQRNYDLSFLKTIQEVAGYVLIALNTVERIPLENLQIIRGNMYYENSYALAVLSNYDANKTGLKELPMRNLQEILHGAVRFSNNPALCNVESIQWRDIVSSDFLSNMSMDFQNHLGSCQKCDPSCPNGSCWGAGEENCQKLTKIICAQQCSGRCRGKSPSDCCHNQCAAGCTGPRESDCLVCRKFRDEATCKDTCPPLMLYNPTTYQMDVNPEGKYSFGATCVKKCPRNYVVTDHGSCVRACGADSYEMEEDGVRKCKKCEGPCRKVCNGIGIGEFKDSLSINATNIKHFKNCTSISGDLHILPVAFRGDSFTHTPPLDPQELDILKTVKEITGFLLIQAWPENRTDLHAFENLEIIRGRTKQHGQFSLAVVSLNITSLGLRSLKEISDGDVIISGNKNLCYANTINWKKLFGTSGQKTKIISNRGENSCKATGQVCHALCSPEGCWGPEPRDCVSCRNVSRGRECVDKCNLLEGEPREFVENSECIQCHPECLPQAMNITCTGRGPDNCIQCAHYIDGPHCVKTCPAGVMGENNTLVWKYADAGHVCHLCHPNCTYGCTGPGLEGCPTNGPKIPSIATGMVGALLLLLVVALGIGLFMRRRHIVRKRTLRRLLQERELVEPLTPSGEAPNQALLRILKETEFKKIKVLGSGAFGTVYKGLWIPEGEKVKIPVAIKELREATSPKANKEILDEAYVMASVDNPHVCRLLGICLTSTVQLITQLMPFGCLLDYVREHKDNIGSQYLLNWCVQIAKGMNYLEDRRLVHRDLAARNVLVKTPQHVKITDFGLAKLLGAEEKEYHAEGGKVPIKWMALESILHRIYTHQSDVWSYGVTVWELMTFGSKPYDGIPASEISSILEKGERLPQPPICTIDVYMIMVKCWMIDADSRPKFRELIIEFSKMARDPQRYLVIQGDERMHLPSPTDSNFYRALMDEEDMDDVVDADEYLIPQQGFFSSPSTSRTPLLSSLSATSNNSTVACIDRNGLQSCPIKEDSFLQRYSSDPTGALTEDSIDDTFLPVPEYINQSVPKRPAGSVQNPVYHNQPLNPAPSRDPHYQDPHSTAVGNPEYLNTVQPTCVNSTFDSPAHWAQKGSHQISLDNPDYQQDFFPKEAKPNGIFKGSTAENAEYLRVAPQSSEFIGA
Sequence of Neurogenic locus notch homolog protein 3 (Homo sapiens) (Q9UM47 whole entry, looked up): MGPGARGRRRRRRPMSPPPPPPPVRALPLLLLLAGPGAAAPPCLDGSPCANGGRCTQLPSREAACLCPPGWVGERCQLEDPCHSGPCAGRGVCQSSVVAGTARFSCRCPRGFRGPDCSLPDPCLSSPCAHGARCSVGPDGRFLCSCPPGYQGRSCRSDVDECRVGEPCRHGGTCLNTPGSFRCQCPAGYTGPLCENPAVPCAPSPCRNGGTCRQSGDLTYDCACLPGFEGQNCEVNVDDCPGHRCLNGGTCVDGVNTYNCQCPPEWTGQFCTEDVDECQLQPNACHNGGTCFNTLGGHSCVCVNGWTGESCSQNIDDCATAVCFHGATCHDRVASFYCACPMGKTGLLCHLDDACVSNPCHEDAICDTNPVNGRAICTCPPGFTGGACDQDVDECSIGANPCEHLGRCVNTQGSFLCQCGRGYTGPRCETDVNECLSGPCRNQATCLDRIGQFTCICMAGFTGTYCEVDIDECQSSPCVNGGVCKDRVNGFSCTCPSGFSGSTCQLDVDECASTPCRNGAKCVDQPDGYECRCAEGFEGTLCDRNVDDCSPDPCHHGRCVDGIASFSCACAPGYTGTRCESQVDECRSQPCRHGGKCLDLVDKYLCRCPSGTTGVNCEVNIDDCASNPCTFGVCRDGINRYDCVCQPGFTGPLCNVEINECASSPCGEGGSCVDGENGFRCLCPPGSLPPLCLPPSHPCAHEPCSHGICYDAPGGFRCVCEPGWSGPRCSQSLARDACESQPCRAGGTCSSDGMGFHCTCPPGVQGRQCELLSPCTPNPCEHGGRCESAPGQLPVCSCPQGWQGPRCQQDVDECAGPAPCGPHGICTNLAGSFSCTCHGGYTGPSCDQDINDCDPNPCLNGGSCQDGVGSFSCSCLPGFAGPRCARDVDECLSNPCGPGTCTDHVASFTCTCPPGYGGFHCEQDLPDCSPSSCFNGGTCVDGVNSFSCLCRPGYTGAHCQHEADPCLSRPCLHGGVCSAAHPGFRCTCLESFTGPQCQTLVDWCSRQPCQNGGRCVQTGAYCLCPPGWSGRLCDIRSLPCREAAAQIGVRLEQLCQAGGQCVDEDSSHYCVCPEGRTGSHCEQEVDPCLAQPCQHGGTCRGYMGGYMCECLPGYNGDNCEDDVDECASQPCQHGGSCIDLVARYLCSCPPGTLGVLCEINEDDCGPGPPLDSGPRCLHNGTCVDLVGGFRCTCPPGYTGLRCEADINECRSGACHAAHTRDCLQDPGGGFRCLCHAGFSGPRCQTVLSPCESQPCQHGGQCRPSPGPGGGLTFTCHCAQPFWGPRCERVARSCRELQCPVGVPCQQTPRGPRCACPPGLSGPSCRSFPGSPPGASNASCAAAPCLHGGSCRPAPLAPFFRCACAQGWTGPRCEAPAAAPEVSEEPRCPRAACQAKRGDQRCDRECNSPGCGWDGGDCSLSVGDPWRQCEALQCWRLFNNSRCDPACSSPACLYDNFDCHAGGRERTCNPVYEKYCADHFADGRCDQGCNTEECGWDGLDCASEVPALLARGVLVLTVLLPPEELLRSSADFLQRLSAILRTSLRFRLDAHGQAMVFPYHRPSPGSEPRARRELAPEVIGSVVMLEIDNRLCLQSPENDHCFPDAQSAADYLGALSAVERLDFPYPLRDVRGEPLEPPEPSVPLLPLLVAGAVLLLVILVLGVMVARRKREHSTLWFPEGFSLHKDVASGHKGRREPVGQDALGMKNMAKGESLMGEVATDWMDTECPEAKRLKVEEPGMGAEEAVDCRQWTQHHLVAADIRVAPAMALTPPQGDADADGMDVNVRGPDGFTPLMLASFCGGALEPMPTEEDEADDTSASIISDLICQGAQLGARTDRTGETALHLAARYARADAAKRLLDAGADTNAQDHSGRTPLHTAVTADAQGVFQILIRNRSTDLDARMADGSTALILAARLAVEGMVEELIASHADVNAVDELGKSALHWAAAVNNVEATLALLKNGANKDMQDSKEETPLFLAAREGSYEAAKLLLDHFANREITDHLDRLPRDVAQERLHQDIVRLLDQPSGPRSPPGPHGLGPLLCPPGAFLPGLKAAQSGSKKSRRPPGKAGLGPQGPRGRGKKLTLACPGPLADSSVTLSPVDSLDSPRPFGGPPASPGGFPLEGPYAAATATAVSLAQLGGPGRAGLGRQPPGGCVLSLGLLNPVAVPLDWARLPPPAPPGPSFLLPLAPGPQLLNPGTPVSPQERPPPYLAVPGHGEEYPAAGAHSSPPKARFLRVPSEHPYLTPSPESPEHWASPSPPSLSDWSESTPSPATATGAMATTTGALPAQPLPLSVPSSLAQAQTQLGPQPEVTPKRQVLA
Sequence of Follistatin-related protein 3 (Homo sapiens) (O95633 whole entry, looked up): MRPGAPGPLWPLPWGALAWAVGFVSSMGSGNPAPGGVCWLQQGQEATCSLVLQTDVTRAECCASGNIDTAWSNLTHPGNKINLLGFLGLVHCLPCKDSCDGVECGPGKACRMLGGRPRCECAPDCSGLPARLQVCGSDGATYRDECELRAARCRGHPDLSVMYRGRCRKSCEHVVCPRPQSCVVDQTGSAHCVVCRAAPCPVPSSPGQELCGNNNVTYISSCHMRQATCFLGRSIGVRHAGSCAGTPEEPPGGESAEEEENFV
Sequence of Dickkopf-related protein 1 (Homo sapiens) (O94907 whole entry, looked up): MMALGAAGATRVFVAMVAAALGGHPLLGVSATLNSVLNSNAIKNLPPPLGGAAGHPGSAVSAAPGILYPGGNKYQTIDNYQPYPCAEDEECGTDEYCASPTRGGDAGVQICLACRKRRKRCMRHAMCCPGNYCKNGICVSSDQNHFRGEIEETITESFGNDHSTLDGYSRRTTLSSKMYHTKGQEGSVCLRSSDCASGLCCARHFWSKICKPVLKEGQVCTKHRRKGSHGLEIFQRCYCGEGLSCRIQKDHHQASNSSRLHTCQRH
Sequence of Fibroblast growth factor 10 (Homo sapiens) (O15520 whole entry, looked up): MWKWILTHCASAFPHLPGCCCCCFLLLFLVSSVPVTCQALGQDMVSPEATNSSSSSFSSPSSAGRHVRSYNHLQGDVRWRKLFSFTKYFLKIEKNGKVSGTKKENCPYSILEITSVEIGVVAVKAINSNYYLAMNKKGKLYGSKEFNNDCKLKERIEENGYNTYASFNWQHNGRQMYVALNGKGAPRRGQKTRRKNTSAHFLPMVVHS

Compound | composite z-score [1] | z-score [2] | z-score [3] | z-score [4] | composite z-score [5] | z-score [6] | composite z-score [7] | composite z-score [8] | composite z-score [9] | composite z-score [10] | composite z-score [11] | composite z-score [12] | composite z-score [13] | z-score [14] | composite z-score [15] | composite z-score [16] | composite z-score [17] | composite z-score [18] | composite z-score [19] | composite z-score [20]
C#CCN([C@@H](Cc1ccccc1)C(=O)OC)[C@@H](/C=C/C1CC1)[C@H](O)Cc1ccccc1 | -0.59 | -0.464 (inactive) | -1.22 (inactive) | -0.0898 (inactive) | 0.209 | -0.807 (inactive) | -0.0051 | 0.0503 | -0.525 | -0.307 | -0.437 | -0.575 | 0.37 | 0.414 (inactive) | -0.496 | -0.489 | -0.473 | -0.494 | -0.185 | 1.49
CC(=O)NCCCC[C@@H]1NC(=O)[C@@H]2C[C@H](C(=O)NCCCCCN)[C@H](c3cccc(OCCO)c3)N2C1=O | 0.872 | -3.85 (inactive) | -0.31 (inactive) | -0.858 (inactive) | 1.66 | 1.36 (inactive) | 0.534 | 1.42 | 1.09 | 0.101 | 1.05 | 0.681 | 0.0358 | -1.29 (inactive) | 1.24 | 0.533 | 0.504 | 1.33 | 0.823 | 0.488
C=C(COC)/C(=C/C[C@H](OC(=O)c1ccncc1)c1ccccc1OCCO)c1cc(C(=O)OC)ccc1OC | 1.44 | -0.819 (inactive) | -0.925 (inactive) | -0.498 (inactive) | 2.65 | 0.0572 (inactive) | -0.157 | 1.23 | 1.04 | 0.146 | 0.515 | -0.0213 | -0.331 | -0.0627 (inactive) | 1.25 | 0.684 | 0.0709 | 1.33 | 0.242 | 1
C=CCC(OC(C)=O)[C@@H]1[C@@H](N(Cc2ccc(-c3cccc(C(F)(F)F)c3)o2)C(=O)c2ccc(-c3ccccc3)cc2)c2cc(OCCCO)ccc2N1C(=O)Cc1ccc2ccccc2c1 (stereo not given in full) | -0.457 | 0.955 (inactive) | 0.863 (inactive) | 1.09 (inactive) | 0.512 | -0.898 (inactive) | -0.0928 | -0.214 | -0.3 | -0.235 | -0.417 | -0.155 | 0.532 | -0.435 (inactive) | -0.186 | -1.22 | -0.782 | -0.116 | -0.403 | 0.841
COCCCNC(=O)[C@@H]1c2ccccc2C(=O)N(C(C)C)[C@H]1c1ccc(CO)cc1 | -0.325 | 0.602 (inactive) | 0.439 (inactive) | 0.395 (inactive) | -0.719 | -0.214 (inactive) | 0.0321 | 0.523 | -0.406 | -0.02 | 0.634 | -0.0293 | 0.39 | 0.555 (inactive) | -0.346 | -0.291 | -0.104 | 0.115 | 0.0487 | 0.761
CCCCCN1CC=CC23O[C@@H]4/C=C\CCC(C)OC(=O)C4[C@H]2C(=O)N(C(CO)C(C)C)[C@@H]3C1=O (stereo not given in full) | 0.0839 | -0.646 (inactive) | -0.957 (inactive) | -1.02 (inactive) | 2.1 | 1.5 (inactive) | -0.506 | -0.087 | 0.165 | -0.14 | 1.63 | -0.612 | -0.288 | 0.139 (inactive) | 0.0694 | -0.169 | -0.538 | 0.0876 | -0.543 | 1.18
CC[C@@H]1O[Si](C(C)C)(C(C)C)c2c1cc(-c1cc(C)c(OC)c(C)c1)nc2-c1ccc(Oc2ccccc2)cc1 | -0.0555 | 0.0662 (inactive) | 0.131 (inactive) | -0.798 (inactive) | -0.346 | -0.333 (inactive) | -0.123 | 0.0174 | 0.0178 | -0.162 | -0.551 | 0.825 | -0.0144 | -0.166 (inactive) | 0.0008 | -0.732 | -0.451 | -0.452 | -0.497 | 0.135
COc1ccc([Si](C)(C)[C@H]2[C@H](CC(=O)N3Cc4ccccc4C[C@H]3CO)O[C@@]3(C(=O)N(Cc4ccc(N5CCOC5=O)cc4)c4ccccc43)[C@@H]2C)cc1 | 1.57 | -1.31 (inactive) | -0.053 (inactive) | 2.17 (inactive) | 1.25 | -0.167 (inactive) | -0.123 | 1.46 | 1.11 | -0.022 | 0.149 | -0.161 | -0.345 | -0.817 (inactive) | 0.878 | 0.676 | 1.03 | 1.04 | 0.929 | 1.05
O=C(NCc1ccc(F)cc1)[C@H]1C[C@H]2C(=O)NCC(=O)N2[C@H]1c1ccc(O)cc1 | 1.55 | 1.29 (inactive) | 1.01 (inactive) | 1.56 (inactive) | 1.22 | 0.816 (inactive) | 0.372 | 1.35 | 0.0831 | -0.334 | 1.01 | 0.207 | 0.112 | -0.12 (inactive) | 1.37 | -0.88 | 0.297 | 0.138 | 0.787 | 0.43
COc1ccc(CCNC(=O)[C@@]2(Sc3ccc(C)cc3)CC(=O)N(Cc3ccccc3C(F)(F)F)[C@@H]2c2ccc(CO)cc2I)cc1 | 1 | -1.65 (inactive) | -4.64 (inactive) | 1.22 (inactive) | 1.97 | 0.404 (inactive) | -0.0668 | -1.46 | -1.03 | -0.264 | 1.09 | -0.0552 | 1.08 | -1.14 (inactive) | -1.06 | -0.404 | -1.24 | -1.64 | -1.14 | 0.67

From PubChem BioAssay
